Assay outcomes as filed in PubChem BioAssay.
Shiga inhibitor = A qHTS for Small Molecule Inhibitors of Shiga Toxin | 9.2% of 290,000 active | inhibition, % at 38.7 µM | AID 2315, 2010 | Vero cells, Shiga toxin protein synthesis inhibition reporter; in the data active = inhibition mostly above about 28%, no sharp cut-off; inactive = mostly below about 43%; also: 0% is about no effect
NS1 inh = qHTS Assay for Inhibitors of Influenza NS1 Protein Function. AID 2326, 2010. 0.4% of 270,000 active. Potency, µM (series often up to 46.1 µM), for inactives: at the highest dose activity, positive = more growth; calls by dose curve; also: potency is read from the fitted curve at half-maximal effect; actives are rising curves; nearly all actives have a fitted effect of over 50% in size
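OD600 was taken as the measure of yeast growth restored by compound in an NS1-expressing S. cerevisiae strain. Cells had been washed out of glucose medium and diluted 1:100 into galactose -URA medium, pH 6.0.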
CHX counter = Cycloheximide Counterscreen for Small Molecule Inhibitors of Shiga Toxin | cell reporter, cycloheximide protein synthesis inhibition counterscreen | max response, % | 12% of 300,000 active | AID 2314, 2010; in the data active = max response mostly above about 13%, no sharp cut-off; inactive = mostly below about 14%; also: read at 38.3 µM for the half of the compounds with a filed dose; 0% is about no effect
LmPK inh = qHTS Assay for Inhibitors of Leishmania Mexicana Pyruvate Kinase (LmPK). purified LmPK, Kinase-Glo ATP luminescence, 1 h. Potency, µM (doses to about 57.5 µM), for the others: top-dose activity change, negative = inhibition, actives largely listed as inhibitors. 0.37% of 290,000 active. AID 1721, 2009; also: potency is read from the fitted curve at half-maximal effect; % is scaled to controls: 0 for no effect and ±100 for the full control effect
Target sequence (Q27686 whole entry, looked up): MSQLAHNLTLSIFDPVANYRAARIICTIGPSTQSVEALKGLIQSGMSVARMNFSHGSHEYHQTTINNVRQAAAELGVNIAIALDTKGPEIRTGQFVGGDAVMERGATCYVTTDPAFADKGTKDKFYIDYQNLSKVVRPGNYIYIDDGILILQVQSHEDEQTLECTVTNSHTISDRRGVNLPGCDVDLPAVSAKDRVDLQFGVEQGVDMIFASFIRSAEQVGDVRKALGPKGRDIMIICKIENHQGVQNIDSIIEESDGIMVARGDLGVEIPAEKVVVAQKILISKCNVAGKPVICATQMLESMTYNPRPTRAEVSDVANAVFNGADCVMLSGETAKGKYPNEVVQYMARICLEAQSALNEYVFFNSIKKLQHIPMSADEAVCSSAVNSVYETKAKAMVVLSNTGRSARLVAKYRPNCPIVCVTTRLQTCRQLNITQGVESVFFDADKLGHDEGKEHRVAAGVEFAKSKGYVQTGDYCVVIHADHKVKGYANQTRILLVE
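Purified LmPK (0.1 nM) with 0.5 mM PEP and 0.1 mM ADP in imidazole buffer pH 7.2 with MgCl2/KCl, 1 h at room temperature. ATP formed was read by luciferase luminescence and normalized to no-enzyme and uninhibited controls.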
Tb PYK inh = qHTS of Trypanosoma Brucei Inhibitors; 0.12% of 410,000 active; pyruvate kinase (Trypanosoma brucei), Q57TT1; TbPYK enzyme, Kinase-Glo Plus ATP luminescence, 45 min; Potency, µM (titrated, usually from 76.8 µM), inactives show at the highest dose activity, negative = inhibition, actives largely listed as inhibitors; also: potency is read from the fitted curve at half-maximal effect; % is scaled to controls: 0 for no effect and ±100 for the full control effect; nearly all actives have a fitted effect of over 50% in size
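Luminescent Kinase-Glo Plus end-point after 45 min room-temperature reaction of T. brucei pyruvate kinase started with 130 uM ADP (final). Buffer TEA 50 mM pH 7.2 with KCl, MgCl2, BSA, Tween-20; titration-based qHTS with fitted concentration-effect curves.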
SARS PLP yeast = qHTS of Yeast-based Assay for SARS-CoV PLP; 0.19% of 330,000 active; AID 485353, 2010; S. cerevisiae expressing SARS-CoV PLpro, growth rescue; Potency, µM (highest dose often 32.9 µM), for inactives: top-dose activity, positive = growth rescue, usual class: activators; calls by dose curve; also: potency is read from the fitted curve at half-maximal effect; 0% is about no effect; nearly all actives have a fitted effect of over 55% in size
The depositor's hits bear a star; ? = inconclusive; . = no result shown. Only a selection was taken, and hits are over-represented in it overall. Unless noted, calls follow the shape of the dose curve; as a rule, active = well fitted curve in the direction sought with a large enough effect; inconclusive = small, poorly fitted or top-dose-only effect, or another doubt; inactive = no such curve, though single readings can be large; an effect the other way counts as inactive or inconclusive.

SMILES	Shiga inhibitor	NS1 inh	CHX counter	LmPK inh	Tb PYK inh	SARS PLP yeast
COc1ccc(C2CCCN2C(=S)Nc2cccc(Cl)c2)cc1OC (centres undefined)	11	.	21	12%	-4%	1%
Cc1ccc(N(CC(=O)Nc2ccc(C)c(F)c2)S(=O)(=O)c2c(C)n[nH]c2C)cc1	.	.	.	.	0%	.
O=C(CSc1ccc(Cl)cc1)N1CCN(c2ccc(Cl)cc2[N+](=O)[O-])CC1	19	-13%	1	-1%	-5%	-14%
O=C(Nc1cccc(-c2csc(Nc3ccccc3)n2)c1)c1ccccc1	84*	-42%	31*	1%	-6%	-13%
NC(=O)c1csc(CCNC(=O)c2ccccc2)n1	.	.	.	.	-6%	.
CC1(C(=O)NC2CCCC2)CCC(=O)N1C1CCN(Cc2ccccc2)CC1 (centres undefined)	.	.	.	.	-3%	.
COc1ccc(NC(=O)c2coc(C)c2)cc1	54*	0%	29*	0%	-1%	-2%
Cc1ccccc1N1CCN(C2=NC(=O)/C(=C\c3cccs3)S2)CC1	104*	-7%	78*	0%	3%	-37%
CCCCc1nnc(NC(=O)C2CCCO2)s1 (centres undefined)	53*	-6%	15*	-3%	-4%	-1%
Cc1cc(NC(=O)CSc2nnc(NCc3ccccc3)s2)no1	-4	3%	-3	11%	5%	0%
COc1cc(/C=C(\C#N)C(=O)Nc2ccccc2C(=O)O)cc(Cl)c1OC	32	0%	4	-3%	-14%	-1%
CCOc1ccc(-c2cc3c(=O)n(Cc4nc(-c5ccc(OC(C)C)cc5)oc4C)ccn3n2)cc1Cl	.	.	.	.	-2%	.
CSc1ncccc1C(=O)OCc1c(F)cccc1Cl	91*	-7%	21*	5%	2%	-10%
NC1(CO)COC(c2ccccc2)OC1 (centres undefined)	.	.	.	.	-13%	.
O=C(OCC(=O)N1CCCC1)c1ccccc1O	103*	-4%	54*	-9%	-1%	-1%
O=C(c1ccc(NS(=O)(=O)c2ccc(Cl)c(Cl)c2)cc1)N1CCOCC1	.	.	.	.	3%	4%
Cc1nn(-c2ccc(Cl)c(Cl)c2)c(=O)c2ccccc12	12	22%	-5	-4%	-4%	3%
Cc1ccc(Cn2cc(CN3CC(N4CCCC4)CS3(=O)=O)nn2)cc1 (centres undefined)	.	.	.	.	-2%	.
CCOc1ccccc1Nc1sc(C(=O)c2ccc(Cl)cc2)c(N)c1S(=O)(=O)c1ccccc1	.	.	.	.	0%	.
Cc1cc(C(=O)Cn2nnc3ccccc3c2=O)c(C)n1-c1ccccc1F	29	2%	46*	2%	-17%	-16%
CCN(C(=O)c1ccc2c(Cl)c3c(nc2c1)CCC3)c1cccc(C)c1	16	-1%	22*	0%	.	-2%
COCCCNc1oc(-c2ccccc2Cl)nc1C#N	52	-10%	15*	2%	-4%	0%
Cc1ccc(CSc2cc(C)[nH]c(=O)n2)cc1	26*	26%	16	-9%	-1%	-6%
Cc1cccc(CNC(=O)C2CCC(=O)N(Cc3ccccc3F)C2)n1 (centres undefined)	-8	5%	-1	1%	-7%	18%
Nc1c(C(=O)N2CCOCC2)sc2nc3c(cc12)CCC3	68*	3%	26*	16µM*	2%	-2%
SMILES	Shiga inhibitor	NS1 inh	CHX counter	LmPK inh	Tb PYK inh	SARS PLP yeast
O=C(COC(=O)c1ccccc1)Nc1ncc([N+](=O)[O-])s1	.	.	.	.	?	-41%
Cc1cc(Cl)ccc1OCC(=O)NNC(=O)c1ccco1	35*	-6%	35*	-8%	4%	-7%
COc1ccc(CNC(=O)C2CC(c3cccc([N+](=O)[O-])c3)=NO2)cc1 (centres undefined)	38*	-47%	36*	-1%	4%	4%
Cc1cc(Br)ccc1SCC(=O)OCC(=O)Nc1ccc2[nH]c(=O)[nH]c2c1	.	.	.	.	4%	-4%
Cc1ccc(SCC(=O)c2ccc[nH]2)cc1	79*	.	35*	-13%	1%	1%
COc1ccc(Cc2nnc(NC(=O)c3ccc(OC)c(OC)c3)s2)cc1	-1	?	0	0%	8%	2%
O=C(N/C(=C/c1cccc(Br)c1)C(=O)N1CCOCC1)c1ccco1	.	.	.	.	-10%	.
Cc1ccc(-c2noc(-c3ccccc3C(=O)N3CCCC3)n2)cc1	54*	-10%	35*	2%	-1%	-8%
CSc1ccccc1C(=O)Nc1ccc(C)c(C)c1	91*	-73%	42*	?	5%	-16%
O=C(NC(=S)Nc1ccc2c(c1)OCCO2)c1ccccc1F	145*	-1%	41*	-6%	5%	0%
CCOC(=O)c1ccccc1NC(=O)c1nn(-c2ccc(C)cc2)c(=O)n(C)c1=O	.	.	.	.	-2%	.
Cc1cc(C(=O)COc2cccnc2[N+](=O)[O-])c(C)n1Cc1cccs1	147*	.	43*	1%	-13%	-1%
Cc1ccc([N+](=O)[O-])cc1NC(=S)NC(=O)C(C)(C)C	34	-3%	14*	5%	-6%	-9%
Clc1ccc2[nH]c3c(NCC4CCCO4)ncnc3c2c1 (centres undefined)	13	-16%	23*	-1%	.	-6%
CN(Cc1ccccc1)C(=S)NC(=O)C1CCCCC1	46	2%	28*	0%	-1%	-40%
CC(=O)N1CCCc2cc(S(=O)(=O)N3CCCC(C(=O)NC(C)C)C3)ccc21 (centres undefined)	.	.	.	.	4%	.
O=C(NC(N1CCOCC1)C(Cl)(Cl)Cl)c1ccc(Br)cc1 (centres undefined)	10	.	13	-10%	3%	-2%
O=C(Cc1ccccc1)Nc1ccc(N2CCCC2)cc1	30	9%	15	-26%	-2%	2%
O=C(Nc1cccc(F)c1)Nc1ccccn1	61*	-21%	49*	-6%	-15%	2%
Cn1cccc1/C=N/NC(=O)CSc1nc2ccccc2[nH]1	22	1%	20*	0%	-2%	1%
O=C(Cn1c(=O)oc2cc(S(=O)(=O)N3CCCC3)ccc21)Nc1ccc(F)cc1F	.	.	.	.	0%	.
O=C(Nc1ccc2oc(-c3ccc4ccccc4c3)nc2c1)c1cc(Cl)ccc1Cl	.	.	.	.	-3%	.
CSc1nc(-c2ccc(N(C)C)cc2)c(C#N)c(=O)n1C	42*	4%	25*	1%	-1%	-1%
COc1ccc(NC2CCCN(C(=O)c3cccc(N4CCNC4=O)c3)C2)cc1 (centres undefined)	-12	13%	-11	2%	-4%	0%
COC(=O)c1cc2oc(C)cc2n1CC(=O)Nc1ccc(C(C)C)cc1	.	.	.	.	-10%	.
